mIDH1 inhibitor: inhibitors of human mutant IDH1 R132H; O75874; IDH1-R132H enzyme, NADPH consumption, diaphorase/resazurin fluorescence; Potency, µM (top dose mostly 76.6 µM), inactives show at the highest dose activity change, negative = inhibition, actives largely listed as inhibitors; 0.093% of 390,000 active; AID 602179; also: nearly all actives have a fitted effect of over 65% in size
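IDH1-R132H (0.5 ug/mL) preincubated 30 min with compound, then NADPH (0.016 mM) and alpha-KG (2 mM) added; 80 min at RT, pH 7.5. Remaining NADPH coupled via diaphorase/resazurin to fluorescence (540/590 nm); concentration-response curves normalized to no-enzyme control.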
Sfp PPTase inh: blocks B. subtilis Sfp PPTase activity; Q9F4F7; Biochemical Sfp PPTase activity, qHTS; Potency, µM, without a hit: largest response in the series, negative = inhibition, hits mostly inhibitors; 3.5% of 310,000 active; AID 1490;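 also: the enzyme is Sfp with the accession as filed and its product quenches rhodamine fluorescence; 0% = enzyme reaction without inhibitor and -100% = no enzyme wells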
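Buffer: 50 mM Hepes-Na pH 7.6, 10 mM MgCl2, 0.01% Nonidet P-40, 0.01% BSA. Enzyme 15 nM, pre-exposed to compound 15 min; substrates then added and fluorescence change tracked over 30 min.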
PLK1 PBD block: inhibitors of human PLK1 polo-box domain binding | P53350 | Plk1 PBD binding of FITC phosphopeptide, fluorescence polarization | 2.8% of 360,000 active | Potency, µM, for inactives: max response, negative = inhibition, usual class: inhibitors | AID 720504; also: series mostly up to about 57 µM; nearly all actives have a fitted effect of over 65% in size
Target sequence (P53350 whole entry, looked up, the tested form may be a part): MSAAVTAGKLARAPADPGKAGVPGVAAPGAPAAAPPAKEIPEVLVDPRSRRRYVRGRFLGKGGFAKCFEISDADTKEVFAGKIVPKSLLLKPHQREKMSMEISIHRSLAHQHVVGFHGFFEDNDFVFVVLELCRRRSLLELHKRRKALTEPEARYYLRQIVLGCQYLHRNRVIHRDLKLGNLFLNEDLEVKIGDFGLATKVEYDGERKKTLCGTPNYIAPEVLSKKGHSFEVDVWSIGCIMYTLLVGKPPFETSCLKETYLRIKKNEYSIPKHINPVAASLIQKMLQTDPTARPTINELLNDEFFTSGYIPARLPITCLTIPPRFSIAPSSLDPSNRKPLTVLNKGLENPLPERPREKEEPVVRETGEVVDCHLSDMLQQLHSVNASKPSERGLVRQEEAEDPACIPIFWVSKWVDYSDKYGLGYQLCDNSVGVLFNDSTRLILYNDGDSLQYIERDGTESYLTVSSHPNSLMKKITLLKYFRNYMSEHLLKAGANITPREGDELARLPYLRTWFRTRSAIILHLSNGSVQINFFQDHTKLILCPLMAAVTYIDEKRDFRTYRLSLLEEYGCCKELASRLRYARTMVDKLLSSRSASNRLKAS
TrxR1 substrate: is turned over as a substrate by rat TrxR1. purified TrxR1 substrate turnover, NADPH consumption readout. 0.01% of 390,000 active. Potency, µM (series often up to 114 µM), for the others: top-dose activity change, negative = substrate turnover; also: nearly all actives have a fitted effect of over 50% in size
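Rat TrxR1, dispensed at 90 nM, was prereduced with 400 uM NADPH (final) for 5 min at ~22 deg C, then incubated with compound 15 min before 400 uM selenite. A first-read NADPH fluorescence drop versus no-compound background flagged substrates.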
VDR inh: vitamin D3 receptor (human) inhibition; P11473; VDR-SRC2-3 peptide fluorescence polarization, 2 h; Potency, µM, inactives show max response, negative = inhibition, actives largely listed as inhibitors; 0.93% of 400,000 active; AID 504847
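Signal is fluorescence polarization, reporting how far test compounds block the interaction of VDR with the SRC2-3 coregulator peptide after a 2 h room-temperature incubation.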
TrxR1 inh: blocks rat thioredoxin reductase 1 | AID 588453 | O89049 | 1% of 390,000 active | recombinant rTrxR1, NADPH fluorescence consumption, selenite substrate | Potency, µM (top dose mostly 114 µM), for inactives: at the highest dose activity change, negative = inhibition, usual class: inhibitors; also: nearly all actives have a fitted effect of over 65% in size
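Rat TrxR1 (90 nM in the dispensed reagent) was pre-reduced with 400 uM NADPH for 5 min at room temperature, then incubated with compound for 15 min. After 400 uM selenite was added, NADPH fluorescence (Ex 340/Em 450 nm) was followed for 8 min.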
Active calls of the source: *; ? = inconclusive; nt = no result given; ! = a repeat was not active; [ ] = another dose, or the depositor's remark. Rows were chosen to be rich in hits. Some 5.2% of all compounds tested hit in one or more screens of this group. Calls follow the shape of the dose curve; as a rule, active = well fitted curve in the direction sought with a large enough effect; inconclusive = small, poorly fitted or top-dose-only effect, or another doubt; inactive = no such curve, though single readings can be large; an effect the other way counts as inactive or inconclusive. Unless noted, % is scaled to controls: 0 for no effect and ±100 for the full control effect; potency is read from the fitted curve at half-maximal effect.

SMILES	mIDH1 inhibitor	Sfp PPTase inh	PLK1 PBD block	TrxR1 substrate	VDR inh	TrxR1 inh
COc1ccc(C)cc1NC(=O)C(OC(=O)c1ccc([N+](=O)[O-])o1)c1ccccc1 (stereo not drawn)	11%	2%	27µM*	-3%	-5%	4%
C=C1CN(Cc2ccccc2)S(=O)(=O)c2ccccc21	6%	?	-8%	-1%	-18%	28µM*!
CCOC(=O)c1ccc(C(=O)NNC(=O)C2C3C=CC(C3)C2C(=O)O)cc1 (stereo not drawn)	16%	50µM*	-18%	-2%	-23%	16%
c1ccc(-c2cccc(N3CCC4(CCNCC4)CC3)c2)cc1	nt	-17%	nt	nt	89µM*	nt
CC#CCN1c2ccccc2[C@]23C[C@@H](C(=O)OC)N(S(=O)(=O)c4ccc(C)cc4)C2=NC(C(=O)OC)=C(C(=O)OC)[C@H]13	nt	6%	nt	nt	nt	nt
Cc1ccc(OCc2nc(-c3ccc(C(=O)NCCc4ccc(Cl)cc4)cc3)oc2C)cc1	14%	nt	nt	6%	2%	16%
CCc1nc(-c2ccccc2)c2ccccn12	0%	28µM*	-1%	5%[57.1 µM]	-8%	16%[57.1 µM]
COc1cccc(CNC(=O)c2c(C)oc3nc(C)nc(N4CCOCC4)c23)c1	1%	nt	nt	-6%	14%	9%
CCOC(=O)c1ccc(NC(=S)Nc2ccc3[nH]c(=O)[nH]c3c2)cc1	-1%	40µM*	-15%	-2%	0%	?
Cc1cc(NC(=O)CSc2nnc(-c3ccccc3)n2Cc2ccco2)no1	5%	-17%	0%	-3%	0%	-17%
Cc1cc(NCCC(C)C)n2nc(C)c(-c3ccccc3)c2n1	2%	56µM*	1%	55%	-8%	23%
CCCCn1c(=O)[nH]c2nc3cc(N)ccc3nc2c1=O	5%	56µM*	4.7µM*	-4%[57.1 µM]	?	?
CC(C)(COP(=O)(O)OP(=O)(O)OC[C@H]1O[C@@H](n2cnc3c(N)ncnc32)[C@H](O)[C@@H]1OP(=O)(O)O)C(O)C(=O)NCCC(=O)NCCS (stereo partly drawn)	nt	40µM*	nt	nt	0%	nt
Cc1cc2c(cc(C(=O)N3CCC(C(=O)N4CCCC4)CC3)n2Cc2c(F)cccc2Cl)o1	0%	50µM*	-2%	-2%[57.1 µM]	-10%	-16%[57.1 µM]
CCOC(=O)c1c(N)sc(C(=O)Nc2ccccc2)c1C	-3%	20µM*	21µM*	-9%	?	-18%
COc1ccc(-c2csc(C(C)(O)c3cccnc3)n2)cc1 (stereo not drawn)	nt	nt	2%	nt	nt	nt
CN(C)c1ccc(C=O)c(Cl)c1	nt	nt	nt	-11%	nt	-3%
CC(C)(C)NCC(O)COCc1ccc(Cl)cc1 (stereo not drawn)	-1%	10%	24µM*	8%[57.1 µM]	-18%	10%[57.1 µM]
CC1=CC2=NC(=O)CC(C)(C(=O)N(CC(=O)NC3CCCC3)c3ccccc3F)N2C=C1 (stereo not drawn)	1%	-2%	18%	148%	-12%	-14%
Cc1ccc(C=NNC(=O)c2cc(-c3cccnc3)nc3ccccc23)o1	2%	nt	-23%	-8%	-18%	-14%
CCC(=O)Nc1cccc(NC(=S)NC(=O)c2ccc(C)cc2)c1	-1%	?	-10%	0%	-6%	?
CCC1C(=O)N(c2nc(C)cc(C)n2)N=C1C (stereo not drawn)	5%	56µM*	-1%	11%	8%	11%
CC(=O)Nc1cccc(NC(=S)Nc2cccc(Cl)c2Cl)c1	4%	32µM*	-27%	0%[57.1 µM]	-17%	32µM*
COc1ccc(C(C)=O)cc1COC(=O)c1ccc(C)c(S(=O)(=O)N2CCOCC2)c1	3%	nt	-19%	-2%	-5%	35µM*
Cc1ccc(CSCC2Nc3ccc(C(=O)N4CCN(c5cccc(C)c5)C(C)C4)cc3NC2=O)cc1 (stereo not drawn)	nt	50µM*	nt	nt	nt	nt
SMILES	mIDH1 inhibitor	Sfp PPTase inh	PLK1 PBD block	TrxR1 substrate	VDR inh	TrxR1 inh
CC(/C=C1\SC(=S)N(C(C(=O)O)c2ccccc2)C1=O)=C\c1ccccc1 (stereo not drawn)	-12%	-12%	27µM*	5%[57.1 µM]	-17%	3%[57.1 µM]
O=C(C1=C(c2ccccc2)C(=O)c2ccccc2C1=O)c1ccccc1	23%	-9%	-7%	-10%	-18%	-7%
CC1(CCc2ccccc2)NC(=S)N(c2ccccc2)N1 (stereo not drawn)	0%	45µM*	1%	-15%	-25%	?
CNC(=O)[C@]1(C)C[C@H]1[C@H](NC(=O)[C@]1(C)C[C@H]1[C@H](NC(=O)OCc1ccccc1)c1ccccc1)c1ccccc1	nt	14%	nt	nt	nt	nt
Cc1sc(NC(=O)Nc2ccccc2)c(C(N)=O)c1C	2%	20µM*	-30%	3%	89µM*	-6%[57.1 µM]
Cc1ccc(CNc2ncnc3[nH]ncc23)o1	nt	nt	nt	-9%	1%	-14%
O=C(O)c1cccc(C(=O)O)n1	nt	4µM*	nt	nt	nt	nt
Cc1csc(=O)n1CC(=O)OCC(=O)NNC(=O)c1ccc(Cl)cc1	-20%	nt	-11%	-3%	7%	-4%
Nc1ncnc2c1nc(Br)n2C1OC(CO)C(O)C1O (stereo not drawn)	nt	-2%	nt	nt	-1%	nt
CCOC(=O)c1[nH]c2ccc(C)cc2c1N	3%	18µM*	-4%	25%	-5%	5%
CSC1=NSC2=NC(=O)/C(=C/c3coc4ccccc4c3=O)C(=N)N12	-5%	-23%	21µM*	-7%	50µM*	-31%
COc1cc(/C=C2\C(=N)N3N=C(S(C)(=O)=O)SC3=NC2=O)ccc1OS(=O)(=O)c1ccc(C)cc1	?	-24%	24µM*	-15%	?	?
Cc1cc2[nH]c(=O)c(=O)[nH]c2cc1S(=O)(=O)Nc1cccc(C(F)(F)F)c1	0%	nt	nt	-3%	1%	12%
O=S(=O)(Nc1cccc2cccnc12)c1ccc(Br)cc1	nt	0%	nt	nt	nt	nt
COc1ccc(-n2sc3ccccc3c2=O)cc1	-6%	nt	2.7µM*	nt	nt	nt
O=C(NCc1ccco1)c1ccccc1-c1nc(-c2ccccc2)no1	2%	4%	-11%	2%[57.1 µM]	4%	12%[57.1 µM]
CCOC(=O)Cc1c(C)nc(N)[nH]c1=O	8%	20%	-6%	11%[57.1 µM]	-17%	14%[57.1 µM]
O=C(c1cc(COc2ccc(F)cc2Cl)on1)N1CCCCCC1	7%	1%	4%	9%	-10%	10%
CCc1nc(Nc2ccccc2)c2nnn(Cc3ccccc3)c2n1	5%	35µM*	-1%	5%	11%	15%

High-throughput results (PubChem)
